Where “and” joins values, the source holds several entries; their conditions need not be identical. Equal values may be shown once. Screen size: about 260,000 compounds; about 2,200 (0.85%) were called active.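 How the source made its calls: active means compounds whose cAMP rise, as percent of the full-agonist control response, exceeds 60; inactive means the rest.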 The sample as a whole holds a higher share of actives than the screen did. Some structures have more than one record in an assay (separate samples or runs), and their calls can disagree.
target: Prostaglandin E2 receptor EP2 subtype (Homo sapiens) (UniProt P43116); assay: modulation of human EP2 prostaglandin signaling – cell-based, HTRF cAMP, PGE2 stimulation, primary screen (AID 940); settings: EP2-expressing cells, cAMP HTRF FRET, PGE2 co-stimulation; at 25 µM; stronger effect = higher value;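 further: rat C6 glioma line stably carrying human EP2 under a CMV promoter; the protocol text gives 20 µM as final concentration; 100% = response of wells given 1 µM PGE2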
Sequence (P43116 whole entry, looked up): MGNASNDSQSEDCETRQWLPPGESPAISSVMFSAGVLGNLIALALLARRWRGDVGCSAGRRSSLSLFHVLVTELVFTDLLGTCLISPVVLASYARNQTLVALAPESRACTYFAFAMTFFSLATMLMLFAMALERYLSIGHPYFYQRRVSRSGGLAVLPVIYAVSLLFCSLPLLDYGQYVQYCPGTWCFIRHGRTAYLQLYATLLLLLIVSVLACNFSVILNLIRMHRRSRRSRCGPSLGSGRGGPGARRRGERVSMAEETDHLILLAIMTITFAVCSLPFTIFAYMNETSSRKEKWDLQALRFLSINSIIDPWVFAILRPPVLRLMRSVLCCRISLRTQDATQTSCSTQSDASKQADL

SMILES	induction
COc1cccc(NC(=O)C(C#N)Cc2cccnc2)c1 (configuration not stated)	2.36% (inactive)
CC1CCN(c2nc3c(c(=O)[nH]2)CCN(Cc2cn(CC(=O)O)c4ccccc24)C3)CC1	-3.4% (inactive)
NC(=O)c1nnn(-c2ccc(S(=O)(=O)N3CCCCC3)cc2)c1N	11.5% (inactive)
CCOc1ccc2[nH]c(=O)c(CN(Cc3ccccc3)Cc3nnnn3C3CCCC3)cc2c1	-7.93% (inactive)
COCCNCC(=O)N1CCc2ccccc21	10.7% (inactive)
Cc1ccccc1N(C(=O)c1ccco1)C(C(=O)NC1CCCC1)c1ccco1 (configuration not stated)	15% (inactive)
CCc1ccccc1NC(=O)Cc1cn(C)c2ccccc12	23.9% (inactive)
CCN1CCN(c2c(Cl)cccc2NC(=O)c2ccc(Br)o2)CC1	74.4% (active)
Cc1nc2ccccc2c(C)c1C(=O)c1ccc(F)cc1	11.7% (inactive)
C/C(=N\NC(=S)NC(C)C)c1ccc(C(C)(C)C)cc1	8.13% (inactive)
COC(=O)c1ccccc1NC(=O)CSc1nnnn1C	20.6% (inactive) and 0.97% (inactive)
COc1cccc(-c2cnc(OC(C)(C)C)nc2OC(C)(C)C)c1	62% (active)
Cc1cccc2cc(CN(Cc3ccc4c(c3)OCO4)Cc3nnnn3C3CCCC3)c(=O)[nH]c12	42.4% (inactive)
CCN1CCCC1CN(Cc1ccccn1)Cc1cccn1-c1ccncc1 (configuration not stated)	7.11% (inactive)
NNC(=O)COc1ccc(C2SCCS2)cc1	-9.97% (inactive)
COc1ccc(CNC(=O)CCSc2nc(-c3ccco3)cc(C(F)(F)F)n2)cc1OC	-21.3% (inactive)
CCOC(=O)C1=C(C)NC(=O)NC1c1ccccc1 (configuration not stated)	19% (inactive)
O=C(c1ccn[nH]1)N1CCn2cc(C(F)(F)F)nc2C1	-3.08% (inactive)
Cc1ccc2cc(C(c3nnnn3C3CCCC3)N3CCC(C)CC3)c(=O)[nH]c2c1C (configuration not stated)	-2.6% (inactive)

SMILES	induction
CCCCCn1c(SCCC(C)C)nc2c1c(=O)[nH]c(=O)n2C	69.2% (active)
O=C(Cn1nc(-c2ccncc2)oc1=O)N1CCCCC1	-10.9% (inactive)
Cc1ccc(N(C(=O)Cn2nnc3ccccc32)C(C(=O)NC2CCCC2)c2ccsc2)cc1 (configuration not stated)	20.6% (inactive)
O=c1[nH]c2ccc(S(=O)(=O)N3CCCC(c4ccccc4)C3)cc2[nH]1 (configuration not stated)	-114% (inactive)
C=CCn1cnc2sc(C)c(-c3ccc(Cl)cc3)c2c1=O	72.1% (active)
CC1(C)CC2CC(C)(CN2c2ncnc3ccc(Br)cc23)C1 (configuration not stated)	70% (active)
Cn1c(=O)[nH]c(=O)c2c1nc(NCCCO)n2Cc1cccc2ccccc12	22% (inactive)
COc1cccc(NC(=O)C(C)Oc2ccccc2)c1 (configuration not stated)	9.01% (inactive)
Cc1nc(S(=O)(=O)c2ccc(Cl)cc2)c(N2CCCCC2)o1	-42.2% (inactive)
Clc1c(-c2nnc(-c3ccc(N4CCOCC4)cc3)o2)sc2ccccc12	-13.2% (inactive)
NC(=O)COc1ccc(NC(=O)c2ccccc2-c2ccccc2)cc1	-20.6% (inactive)
CCc1nc(C)ccc1OCC(=O)N(CC)CC	8.52% (inactive)
CCc1ncc(CNC2(c3ccc(Cl)cc3)CCC2)cn1	-47% (inactive)
Nc1nonc1-c1nc2ccccc2n1Cc1ccc(F)cc1	28.5% (inactive)
Cc1cc(C)c2cc(C(c3nnnn3C(C)(C)C)N3CCCc4ccccc43)c(=O)[nH]c2c1 (configuration not stated)	26.2% (inactive)
CC[C@H]1OC(=O)[C@H](C)[C@@H](O[C@H]2C[C@@](C)(OC)[C@@H](O)[C@H](C)O2)[C@H](C)[C@@H](O[C@@H]2O[C@H](C)C[C@H](N(C)C)[C@H]2O)[C@](C)(O)C[C@@H](C)[C@@H]2N[C@@H](COCCOC)O[C@H]([C@H]2C)[C@]1(C)O	64.2% (active) and 17.8% (inactive)
CCn1c(SCC(=O)Nc2cccc3ccccc23)nc2c1c(=O)n(C)c(=O)n2C	-26.4% (inactive)
CC(C)Cc1nc(Cl)c(C#N)c2c1CCC2	6.62% (inactive)
CCOc1ccc(-c2nc(-c3cc4ccccc4[nH]c3=O)no2)cc1	-8.73% (inactive)

SMILES	induction
COc1ccc(OC)c(CC(=O)N2CCC(c3ccc4c(c3)OCO4)CC2)c1	-2.54% (inactive)
C#CCSc1nnc(-c2sc3ccccc3c2Cl)o1	40.2% (inactive)
O=c1cc(N2CCCCC2)c(-c2ccccc2)nn1Cc1cccc(F)c1	90% (active)
CC(=O)Nc1nonc1-c1nc2ccccc2n1Cc1ccccn1	4.24% (inactive)
O=C(Cc1cccs1)Nc1nnc(-c2ccccc2Cl)s1	-20% (inactive)
CCn1nnnc1SCC(=O)Nc1cccc(C(C)=O)c1	-7.36% (inactive)
CCN1c2ncccc2C(=O)NC12CCN(C(=O)c1cccc3c1C(=O)N(C)C3)CC2	-5.04% (inactive)
CN(C)Cc1ccc(F)cc1Sc1cc(Cl)ccc1Cl	75.3% (active)
C=CC1(C)CC(=O)C2(O)C(C)(O1)C(OC(C)=O)C(O)C1C(C)(C)CCC(O)C12C (configuration not stated)	102% (active)
O=C(CSc1nnc(-c2ccccc2)o1)N1CCOCC1	1.42% (inactive)
COCCCn1c(SCC(=O)Nc2cc(Cl)ccc2OC)nc2sc3c(c2c1=O)CCC3	-5.26% (inactive)
COc1cc(C#N)ccc1OCc1nc(-c2ccccc2)no1	-64.5% (inactive)
Cc1cc(C)nc(N2CCC(C(=O)NCC(N)=O)CC2)n1	-4.46% (inactive)
COc1ccc(OC)c(C(=O)CSc2ncnc3c2cnn3-c2ccccc2C)c1	44.3% (inactive)
Cn1c(=O)c2c(nc(SCC(=O)Nc3ccccc3N3CCCCC3)n2C)n(C)c1=O	67.3% (active) and 23.3% (inactive)
O=c1oc2ccccc2n1CCCOc1cccc2ccccc12	74.5% (active)
O=C(CCSc1nc(-c2ccc3c(c2)OCO3)cc(C(F)(F)F)n1)NCc1ccncc1	-33.7% (inactive)
CCOC(=O)c1c(N)nn(C(=O)c2ccccc2)c1-c1ccccc1	69.9% (active)
C/C(Cl)=C\CSc1nc(N2CCOCC2)c2c(c1C#N)CC(C)(C)OC2	67.7% (active)

From PubChem BioAssay AID940 (Emory University Molecular Libraries Screening Center, 2007)
